# Laboratory results taken from PubChem BioAssay AID2562 (National Center for Advancing Translational Sciences (NCATS), 2010).
# Records with an inconclusive call do not appear. Entries that show only a call come without a potency. Activity calls are given as the source filed them. Calls come from the whole dose curve; as a rule, active = well fitted curve in the direction sought with a large enough effect; inconclusive = small, poorly fitted or top-dose-only effect, or effect the other way, or another doubt; inactive = no such curve, though single readings can be large or run the other way.
# Molecular target: Pyruvate kinase PKLR (Homo sapiens) (UniProt P30613)
# Assay: Secondary LDH Assay for Activators of Human Reticulocyte Pyruvate Kinase: for Probe SAR
# Details: purified hPK-R, LDH-coupled NADH fluorescence kinetic; series mostly up to 58.4 µM
# Method in brief: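 Purified hPK-R (10 nM) coupled to LDH (1 uM), with 0.1 mM PEP, 4.0 mM ADP, 0.2 mM NADH in Tris-Cl pH 8.0, KCl, MgCl2. Initial rates came from kinetic NADH fluorescence over 3-6 minutes, normalized to an EC100 activator such as fructose-bis-phosphate.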
# Pyruvate kinase PKLR (Homo sapiens), sequence (P30613 whole entry, looked up): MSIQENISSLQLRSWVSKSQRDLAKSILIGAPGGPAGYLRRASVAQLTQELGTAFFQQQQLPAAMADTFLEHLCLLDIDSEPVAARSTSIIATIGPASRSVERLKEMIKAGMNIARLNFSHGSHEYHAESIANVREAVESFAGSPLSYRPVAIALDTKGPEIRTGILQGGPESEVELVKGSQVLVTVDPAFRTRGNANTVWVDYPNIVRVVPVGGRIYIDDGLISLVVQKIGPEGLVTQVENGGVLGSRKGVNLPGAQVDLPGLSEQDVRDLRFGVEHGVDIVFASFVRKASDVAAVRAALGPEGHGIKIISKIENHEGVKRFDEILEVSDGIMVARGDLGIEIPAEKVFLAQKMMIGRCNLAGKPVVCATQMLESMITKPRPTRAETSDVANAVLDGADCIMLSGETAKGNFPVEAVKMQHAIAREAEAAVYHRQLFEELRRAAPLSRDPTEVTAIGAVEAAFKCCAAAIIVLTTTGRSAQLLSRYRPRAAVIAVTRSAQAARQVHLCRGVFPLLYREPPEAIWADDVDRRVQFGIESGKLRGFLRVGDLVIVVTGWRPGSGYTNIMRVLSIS
row,SMILES,Potency
1,Cc1ccc(NS(=O)(=O)c2cc3c(cc2Cl)NC(=O)C3)cc1C,inactive
2,COc1ccc(Nc2c(-c3ccc(C)o3)nc3ccccn23)cc1,inactive
3,Cc1ccc(-c2nc3ccc(Cl)cn3c2Nc2ccccc2)o1,inactive
4,O=C1c2ccccc2C(=O)N1c1cccc(=O)[nH]1,inactive
5,Cc1ccc2nc(-c3ccc(C)o3)c(NC3CCCC3)n2c1,inactive
6,CNc1cc2c(cc1S(=O)(=O)Nc1ccc(C)c(C)c1)CCC(=O)N2,inactive
7,O=C1c2ccccc2C(=O)N1c1nccs1,inactive
8,Cc1ccccc1NS(=O)(=O)c1ccc2c(c1)CCC(=O)N2,inactive
9,Cc1ccn2c(NC3CCCCC3)c(-c3ccc(C)o3)nc2c1,inactive
10,O=C1CCc2cc(S(=O)(=O)Nc3ccncc3)ccc2N1,inactive
11,O=C1CCc2cc(S(=O)(=O)Nc3ccc(F)cc3)ccc2N1,inactive
12,O=C1CCc2cc(S(=O)(=O)Nc3ccccc3F)ccc2N1,inactive
13,Cc1ccc(NS(=O)(=O)c2ccc3c(c2)NC(=O)CO3)cc1C,inactive
14,O=S(=O)(c1ccc2c(c1)OCCO2)N1CCN(S(=O)(=O)c2c(F)cccc2F)CC1,inactive
15,O=C1c2ccccc2C(=O)N1Cc1ccccn1,inactive
16,O=C1c2ccccc2C(=O)N1Cc1cccnc1,inactive
17,O=C1CCc2cc(S(=O)(=O)Nc3cccc(Cl)c3)ccc2N1,inactive
18,Cc1ccc(NS(=O)(=O)c2cc3c(cc2Cl)CCC(=O)N3)cc1C,inactive
